Experimental data published in PubChem BioAssay (NCI).
This is part of a sample that, as a whole, favours compounds with a hit. Of some 83,000 tested, about 20% had one in any assay.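 Percent growth is the endpoint: 0 to 100 indicates growth inhibition (40 means 60% inhibition), 0 means no net growth, and negative values indicate cell death.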 Values without a mark were called inactive. Active and inactive are the calls of the source.

Tested on: OVCAR-5 ovarian
Assay: NCI-60 one-dose screen, 48 h (100 = growth as untreated, 0 = no growth, -100 = all killed)
Conditions: 10 µM unless noted
Description: Growth inhibition of the OVCAR-5 human tumor cell line is measured as a screen for anti-cancer activity. Cells are grown in 96 well plates and exposed to the test compound for 48 hours. Compounds are tested at a single concentration, which is 10^-5 M for most compounds. The reported endpoint is percent growth (GI% or GIPRCNT), where numbers from 0 - 100% represent growth inhibition, and numbers from -100% - 0 represent cell death. For example, a value of 40 represents 60% growth inhibition. A value of 0 means no net growth occurred over the course of the experiment. A value of -40 indicates 40% of cells at the beginning of the experiment died by the end of the experiment. A value of -100 means all cells are dead at the end of the experiment.
NCI-60 Human Tumor Cell Lines Screen was performed using the standard one-dose NCI protocol, which is described in more detail at https://dtp.cancer.gov/discovery_development/nci-60/default.htm.
Compounds with GIPRCNT values below 10 were considered active. Activity score was based on GIPRCNT using the following formula: […]
Score is 0 for GIPRCNT values of 100 or above, 50 for GIPRCNT values of 0, and 100 for GIPRCNT values of -100.

| Compound | growth |
| --- | --- |
| O=C(O)CS(=O)c1ccc(Cl)cc1 (stereo not given) | 95.5% |
| COC(=O)c1cc(O)c2cc3c(cc2c1-c1cc(OC)c(OC)c(OC)c1)OCO3 | 45% |
| COc1ccc2cc(C(C)C(=O)Nc3ccc(S(=O)(=O)Nc4cc(C)on4)cc3)ccc2c1 (stereo not given) | 112% |
| O=C1Nc2ccccc2/C1=C/c1cn(CC(O)Cn2cc(/C=C3\C(=O)Nc4ccccc43)c3ccccc32)c2ccccc12 (stereo not given) | -34.2% (active) |
| COc1ccc(Nc2c3ccccc3nc3ccccc23)cc1 | 36.4% |
| COC(=O)c1ccc2[nH]c(O)c(C(=Nc3ccc(N(C)C(=O)CN4CCN(C)CC4)cc3)c3ccc([N+](=O)[O-])cc3)c2c1 | 94.3% |
| CCCCCCCCCCCCCCCCCC1=NCCN1CCNC(C)=O | 91.7% |
| CCOc1ccccc1/C=N\N=C(N/N=C/c1ccccc1OCC)N/N=C/c1ccccc1OCC | 13.9% |
| CCCC(C)c1cc(Cc2cc(Cl)cc(Cl)c2O)c(O)c(Cc2cc(Cl)cc(Cl)c2O)c1 (stereo not given) | 33.8% |
| O=C(Nc1cccc(Cn2c(=O)[nH]c3ccc(Oc4ncccn4)cc3c2=O)c1)c1cc(Cl)cc(Cl)c1 | 70% |
| CCn1cnc(C[C@H](NC(=O)[C@@H](NC(=O)Nc2cc(C(F)(F)F)cc(C(F)(F)F)c2)C(C)C)C(=O)OC)c1 | -94.9% [100 µM] (active) |
| O=C(O)CC1Cc2ccccc2C1C(=O)O (stereo not given) | 108% |
| N=C(N)N=Nc1ccc(NN=C(N)N)cc1 | 78.7% |
| N#Cc1ccc(OCc2nc(N)nc(N)c2-c2ccc(Cl)c(Cl)c2)cc1 | 36.9% |
| COc1ccc2c(c1)/C(=C1/S/C(=N/c3nnc(C)s3)NC1=O)C(=O)N2Cc1ccc(Br)cc1 | 74.5% |
| CC(=O)OC1/C=C\CC/C=C\C1 (stereo not given) | 97.4% |
| COc1cc(NC(C)CCCN)c2nccc(C)c2c1OC (stereo not given) | 91.8% |
| O=C(NCCNCCO)c1cc([N+](=O)[O-])cc([N+](=O)[O-])c1O | 108% |
| Cc1ccc(S(=O)(=O)N/N=C2\CC3CCC2C3)cc1 (stereo not given) | 98.9% |
| CC1(C)Oc2cc3oc(=O)ccc3cc2C[C@@H]1OCCOS(=O)(=O)c1ccc(C#N)cc1 | 97.9% |

| Compound | growth |
| --- | --- |
| O=S(=O)(O)c1ccc2c(c1)Sc1cc(S(=O)(=O)O)ccc1O2 | 92.1% |
| Oc1ccc(N=Nc2ccc(N=Nc3ccccc3)cc2)cc1 | 79.3% |
| C=C(C)[C@@H]1CC[C@]2(COC(=O)c3ccccc3C(=O)O)CC[C@]3(C)[C@H](CC[C@@H]4[C@@]5(C)CCCNC(C)(C)[C@@H]5CC[C@]43C)[C@@H]12 | 90% |
| COc1cc2c(c3c1c(=O)c1cccc(F)c1n3C)C=CC(C)(C)O2 | 101% |
| c1ccc(C(=NNc2nc3ccccc3o2)c2ccccn2)nc1 | 37.5% |
| COc1cccc(NC(=O)NCCNc2nccc(-c3c(-c4ccc(F)cc4)nc4sccn34)n2)c1 | 87% |
| CCCCCN1CCN(C(CC(=O)c2ccccc2)C(=O)c2ccccc2)CC1 (stereo not given) | 110% |
| O=C(Nc1ccc(-n2cc(-c3ccncc3)c(-c3ccc(Cl)c(O)c3)n2)cc1)c1ccc(Cl)c(Cl)c1 | 56.5% |
| CCc1c(C)c2ccc(OCC(=O)N=Nc3c(O)[nH]c4ccccc34)c(C)c2oc1=O | 24% |
| Clc1ccc(N/N=C(\c2ccccc2)c2ccccn2)nc1 | 36.2% |
| Nc1ccc(N=Nc2ccccc2)c2cc(S(=O)(=O)O)ccc12 | 107% |
| C[n+]1c2ccccc2c(Nc2ccc(NS(=O)(=O)CCCCN=C(N)N)cc2)c2ccc(N)cc21 | 71.9% |
| CCOC(=O)C1CCCN1C(=O)C1(NC(C)=O)CCCC1 (stereo not given) | 96.4% |
| CCCCCCCCCCCCCCCCNC(=S)N/N=C/c1ccc(O)cc1O | 95.3% |
| CC(C)(CNC1CCCCC1)OC(=O)c1ccccc1 | 114% |
| CC(=O)NNC(=O)c1sc(NC(C)=O)nc1C | 97% |
| COc1ccc(C(=O)CN2C(=O)NC(c3ccccc3)(c3ccccc3)C2=O)cc1 | 98.7% |
| COc1cc(Cn2ccc3c2-c2oncc2CC3)cc(OC)c1 | 57% |
| CCCC(CCC)Oc1ccc(CCCC2=C(O)c3ccccc3C(=O)C2=O)cc1 | 17.2% |
| CCCCCCCCCCCCCCCCCC(=O)Nc1ccc(O)cc1 | 117% |
